Assay in all cases: qHTS profiling for inhibitors of Plasmodium falciparum proliferation (AID 504749); further: nearly all actives have a fitted effect of over 60% in size
Holding throughout (conditions): P. falciparum in erythrocytes, SYBR Green DNA, 72 h; series mostly up to 28.7 µM

The test system of assay [1] is CP203. Put shortly: (§1)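 Three-day growth assay of blood-stage parasites in erythrocytes (0.3% parasitemia, 2.5% hematocrit) at 37 C, 5% CO2, quantified by SYBR Green DNA staining after overnight detergent lysis.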
Assay [2] concerns CP211. The procedure, abridged: as §1
For assay [3], the system named is CP215. Put shortly:
as §1

Assay [4] concerns CP217. The procedure, abridged:
as §1

In assay [5] the test system is CP237. Put shortly: as §1
Assay [6] concerns CP238. Put shortly: as §1
In assay [7] the test system is CP247. Put shortly:
as §1

Assay [8] relates to CP250. The procedure, abridged: as §1
Assay [9] concerns CP252. The procedure, abridged:
as §1

The subject of assay [10] is CP256. Put shortly: as §1

Inconclusive results are not listed. Activity calls are given as the source filed them. The call rests on the fitted dose curve; in most records, active means well fitted inhibition curve with a large enough effect; inconclusive means small, poorly fitted or top-dose-only effect; inactive means flat fitted curve, though single readings scatter.
Potency means the concentration at half of the fitted maximal effect.

As to `CC1(C)S[C@@H]2[C@H](NC(=O)[C@H](NC(=O)N3CCN(S(C)(=O)=O)C3=O)c3ccccc3)C(=O)N2[C@H]1C(=O)O`, the Potency result in assay [1], in assay [2], in [3], in assay [4], in assay [5] and in assay [6] was “inactive” each time. In addition, the Potency entry in assay [7], in assay [8], in assay [9] and in assay [10] was “inactive” each time.

On to `CCCSc1ccc2nc(NC(=O)OC)[nH]c2c1`, for which the Potency entry in [1], in [2], in assay [3], in [4], in assay [5] and in assay [6] was “inactive” throughout. Also, the Potency entry in assay [8], in assay [9] and in [10] was “inactive” each time.

As for `CCCCCCOc1ccccc1C(N)=O`, the Potency result in [1], in [2], in assay [3], in assay [4], in [5] and in assay [6] was “inactive” throughout. In addition, the Potency result in assay [7], in assay [8], in assay [9] and in [10] was “inactive” throughout.

In the case of `CC(=O)[C@]1(O)Cc2c(O)c3c(c(O)c2[C@@H](O[C@H]2C[C@H](N)[C@H](O)[C@H](C)O2)C1)C(=O)c1c(O)cccc1C3=O`, the Potency in [1] was 9.53 µM (active); in assay [2], 10.7 µM (active); in [3] it was 12 µM (active); in [5], 2.51 µM (active); in [7] it was 5.62 µM (active); in assay [8], 11.2 µM (active).

For the compound `CN1[C@@H](CC(=O)c2ccccc2)CCC[C@H]1C[C@H](O)c1ccccc1`, the Potency result in assay [2], in [7] and in assay [8] was “inactive” throughout. Also, the Potency in [5] is 7.94 µM (active).

With `c1ccc2sc(SN3CCOCC3)nc2c1`, the Potency result in assay [2], in [3], in assay [4], in assay [5], in assay [6] and in assay [7] was “inactive” throughout. In addition, the Potency entry in assay [8], in assay [9] and in assay [10] was “inactive” throughout.

Turning to `Nc1ccc(C(=O)O)c(O)c1`, the Potency entry in assay [2], in [3], in [4], in [5], in [6] and in assay [7] was “inactive” throughout. Moreover, the Potency result in [8], in [9] and in [10] was “inactive” throughout.

Turning to `Cc1ccccc1CNc1ncnc2c1ncn2C1OC(CO)C(O)C1O` (stereo not drawn), the Potency result in assay [2], in assay [3], in [4], in [5], in assay [6] and in [7] was “inactive” throughout. Besides, the Potency entry in assay [8], in [9] and in assay [10] was “inactive” in each case.

With `O=C(CCN1CCN(CCO)CC1)N1c2ccccc2Sc2ccc(C(F)(F)F)cc21`, the Potency entry in assay [3] is “inactive”. For the same compound, the Potency in assay [5] was 10 µM (active); in assay [10], 11.2 µM (active).

As for `COc1ccc(/C=C/C(=O)Nc2ccccc2C(=O)O)cc1OC`, the Potency entry in assay [2], in [3], in [4], in [5], in assay [6] and in [7] was “inactive” throughout. For the same compound, the Potency result in assay [8], in assay [9] and in assay [10] was “inactive” throughout.

For the compound `NC(=O)C(c1ccccc1)(c1ccccc1)[C@@H]1CCN(CCc2ccc3c(c2)CCO3)C1`, the Potency entry in assay [8] was “inactive”.

For the compound `COc1cc2c3cc1Oc1cc(ccc1O)C[C@@H]1c4c(cc(OC)c(O)c4Oc4ccc(cc4)C[C@@H]3N(C)CC2)CC[N+]1(C)C`, the Potency entry in [2], in [3], in [4], in assay [5], in [6] and in assay [7] was “inactive” in each case. Also, the Potency entry in assay [8], in [9] and in assay [10] was “inactive” each time.

In the case of `COc1cc(/C=C/C(=O)N2CCN(CC(=O)N3CCCC3)CC2)cc(OC)c1OC`, the Potency result in assay [2], in assay [3], in assay [4], in assay [5], in assay [6] and in assay [7] was “inactive” throughout. The Potency entry in assay [8], in [9] and in assay [10] was “inactive” in each case.

In the case of `CN(C)c1ccc(C(=C2C=CC(=[N+](C)C)C=C2)c2ccccc2)cc1`, the Potency in assay [4] was 11.2 µM (active); in assay [5] it was 8.91 µM (active); in [7], 6.31 µM (active); in assay [8] it was 11.2 µM (active); in assay [9] it was 12.6 µM (active); in [10] it was 10 µM (active).

As for `O=C(O)[C@H](CC(=O)N1C[C@H]2CCCC[C@H]2C1)Cc1ccccc1`, the Potency entry in [2], in assay [3], in assay [4], in assay [5], in assay [6] and in assay [7] was “inactive” throughout. For the same compound, the Potency entry in assay [8], in [9] and in [10] was “inactive” throughout.

For the compound `CCOC(=O)c1ccccc1O`, the Potency entry in assay [2], in assay [3], in assay [4], in [5], in assay [6] and in assay [7] was “inactive” each time. For the same compound, the Potency result in assay [9] and in assay [10] was “inactive” in each case.

With `O=C(O)COc1ccc(C(=O)c2cccs2)c(Cl)c1Cl`, the Potency entry in assay [2], in assay [3], in assay [4], in assay [5], in assay [6] and in [7] was “inactive” in each case. For the same compound, the Potency result in assay [8], in [9] and in assay [10] was “inactive” each time.

For the compound `COc1ccc(-c2cc(=S)ss2)cc1`, the Potency result in assay [2], in assay [3], in assay [4], in assay [5], in assay [6] and in [7] was “inactive” throughout. Also, the Potency entry in assay [8], in [9] and in assay [10] was “inactive” throughout.

The values are drawn from PubChem BioAssay (NCATS).
